Measured values taken from PubChem BioAssay AID1159580 (chemical genetic matrix, 2015).
The campaign covered roughly 5,500 compounds. About 2,000 (36%) were called active. Not shown: some 18% with an inconclusive outcome. Cut-off read from the data, not from the text of the source: active = normalized growth mostly below about 0.91 (no sharp cut-off); inconclusive = no clear call, values can overlap the other calls; inactive = mostly above about 0.92. The list shows a part of the results.

Test: chemical genetic growth profiling, strain panel (AID 1159580);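 note: tested at 20 µM; growth read once vehicle control cultures reached saturation at 30 °C; 1 = growth at the plate median or of vehicle wells; lower values mean less growth of the strain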
Conditions: S. cerevisiae deletion strains, growth OD

Measured: normalized growth

CCC(=O)Nc1ccc(Cl)c(Cl)c1
inactive: locus YAL013W, strain DEP1, stronger effect = lower value 0.99 | locus YAL021C, strain ccr4, stronger effect = lower value 0.975 | locus YAL026C, strain drs2, stronger effect = lower value 0.994 | locus YAL030W, strain snc1, stronger effect = lower value 1.01 | locus YBL061C, strain skt5, stronger effect = lower value 0.978 | locus YBR009C, strain hhf1, stronger effect = lower value 0.982 | locus YBR021W, strain FUR4, stronger effect = lower value 0.952 | locus YBR023C, strain chs3, stronger effect = lower value 0.988 | locus YBR171W, strain sec66, stronger effect = lower value 0.983 | locus YBR229C, strain ROT2, stronger effect = lower value 1 | locus YBR231C, strain swc5, stronger effect = lower value 0.982 | locus YBR279W, strain paf1, stronger effect = lower value 0.99 | locus YCL011C, strain gbp2, stronger effect = lower value 0.983 | locus YCL016C, strain dcc1, stronger effect = lower value 0.989 | locus YCL029C, strain bik1, stronger effect = lower value 1.01 | locus YCL061C, strain MRC1, stronger effect = lower value 0.986 | locus YCL069W, strain vba3, stronger effect = lower value 0.996 | locus YCR088W, strain abp1, stronger effect = lower value 0.99 | locus YDL005C, strain med2, stronger effect = lower value 0.981 | locus YDL035C, strain GPR1, stronger effect = lower value 0.988 | locus YDL040C, strain nat1, stronger effect = lower value 0.99 | locus YDL074C, strain BRE1, stronger effect = lower value 0.898 | locus YDL101C, strain DUN1, stronger effect = lower value 0.999 | locus YDL134C, strain PPH21, stronger effect = lower value 1 | locus YDL185W, strain tfp1, stronger effect = lower value 0.99 | locus YDL192W, strain arf1, stronger effect = lower value 0.994 | locus YDR001C, strain nth1, stronger effect = lower value 0.989 | locus YDR069C, strain doa4, stronger effect = lower value 0.971 | locus YDR101C, strain arx1, stronger effect = lower value 0.991 | locus YDR137W, strain rgp1, stronger effect = lower value 1.03 | locus YDR150W, strain NUM1, stronger effect = lower value 0.998 | locus YDR159W, strain sac3, stronger effect = lower value 0.959 | locus YDR162C, strain NBP2, stronger effect = lower value 0.985 | locus YDR195W, strain ref2 0.956 | locus YDR297W, strain sur2, stronger effect = lower value 0.988 | locus YDR318W, strain mcm21, stronger effect = lower value 0.996 | locus YDR334W, strain swr1, stronger effect = lower value 0.996 | locus YDR335W, strain msn5, stronger effect = lower value 0.988 | locus YDR388W, stronger effect = lower value 1 | locus YDR392W, strain spt3, stronger effect = lower value 0.98 | locus YDR502C, strain sam2, stronger effect = lower value 0.998 | locus YEL003W, strain gim4, stronger effect = lower value 0.992 | locus YEL037C, strain rad23, stronger effect = lower value 1 | locus YEL061C, strain CIN8 (second series), stronger effect = lower value 0.978 | locus YEL061C, strain CIN8, stronger effect = lower value 0.994 | locus YER016W, strain bim1, stronger effect = lower value 0.991 | locus YER110C, stronger effect = lower value 0.996 | locus YER111C, strain swi4, stronger effect = lower value 0.989 | locus YER155C, strain BEM2 (second series), stronger effect = lower value 0.998 | locus YER155C, strain BEM2, stronger effect = lower value 1.01 | locus YER167W, strain BCK2, stronger effect = lower value 1 | locus YFR010W, strain ubp6, stronger effect = lower value 0.993 | locus YGL078C, strain dbp3, stronger effect = lower value 1.01 | locus YGL086W, strain mad1, stronger effect = lower value 0.997 | locus YGL167C, strain pmr1, stronger effect = lower value 0.984 | locus YGL173C, strain kem1, stronger effect = lower value 0.978 | locus YGL227W, strain vid30, stronger effect = lower value 0.988 | locus YGL240W, strain doc1, stronger effect = lower value 0.96 | locus YGL248W, strain PDE1, stronger effect = lower value 0.993 | locus YGL253W, strain hxk2, stronger effect = lower value 1 | locus YGR078C, strain PAC10, stronger effect = lower value 0.961 | locus YGR135W, strain pre9, stronger effect = lower value 0.982 | locus YGR229C, strain SMI1, stronger effect = lower value 0.958 | locus YGR252W, strain gcn5, stronger effect = lower value 0.874 | locus YHR013C, strain ard1, stronger effect = lower value 0.971 | locus YHR027C, strain rpn1, stronger effect = lower value 0.994 | locus YHR030C, strain SLT2, stronger effect = lower value 0.978 | locus YHR079C, strain IRE1 (second series), stronger effect = lower value 0.999 | locus YHR094C, strain hxt1, stronger effect = lower value 1 | locus YHR129C, strain ARP1, stronger effect = lower value 0.988 | locus YHR142W, strain chs7, stronger effect = lower value 1 | locus YHR200W, strain rpn10, stronger effect = lower value 1 | locus YIL066C, strain RNR3, stronger effect = lower value 0.991 | locus YIL073C, strain SPO22, stronger effect = lower value 1.01 | locus YIL125W, strain kgd1, stronger effect = lower value 1 | locus YIR030C, strain dcg1, stronger effect = lower value 1 | locus YJL092W, strain hpr5, stronger effect = lower value 0.985 | locus YJL095W, strain BCK1 (second series), stronger effect = lower value 0.996 | locus YJL095W, strain BCK1, stronger effect = lower value 0.924 | locus YJL115W, strain asf1, stronger effect = lower value 0.992 | locus YJL129C, strain trk1, stronger effect = lower value 0.968 | locus YJL134W, strain LCB3, stronger effect = lower value 0.986 | locus YJL154C, strain vps35, stronger effect = lower value 0.998 | locus YJL164C, strain tpk1, stronger effect = lower value 1.01 | locus YJL166W, strain qcr8, stronger effect = lower value 0.986 | locus YJL168C, strain set2, stronger effect = lower value 1 | locus YJL187C, strain SWE1 (second series), stronger effect = lower value 1.01 | locus YJL187C, strain SWE1, stronger effect = lower value 0.984
